From PubChem BioAssay (NCI) come the findings set out here.

Among the test systems are NCI-H23 lung; NCI-H322M lung; HOP-62 NSCLC; HOP-92 NSCLC; NCI-H522 lung; A549/ATCC NSCLC; 786-0 renal; COLO 205 colon; DU-145 prostate; K-562 leukemia; MALME-3M melanoma; MDA-MB-231 breast; RXF 393 renal; SF-268 CNS; SF-295 CNS; SF-539 CNS; UACC-257 melanoma; M14 melanoma; HCT-15 colon.
Assay in all cases: NCI-60 one-dose screen, 48 h (100 = growth as untreated, 0 = no growth, -100 = all killed)
What all share (details): 10 µM unless noted

The structures appear in SMILES notation. The panel holds about 83,000 compounds, 20% with a hit somewhere; the sample as a whole holds those more often.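 Percent growth is the endpoint: 0 to 100 indicates growth inhibition (40 means 60% inhibition), 0 means no net growth, and negative values indicate cell death.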 Unmarked numbers belong to inactive results. Activity calls are given as the source filed them. How the source made its calls: active means growth percent below 10; inactive means the rest.

In the case of `O=c1oc2ccc(Br)cc2c(=O)n1-c1ccc(Cl)cc1F`, the growth in the test with NCI-H23 lung was 2.82% (active); in the test on NCI-H322M lung, 5.97% (active); in the test with HOP-62 NSCLC, 2.2% (active); in the test on HOP-92 NSCLC it was -12.6% (active); in the test with NCI-H522 lung it was -1.53% (active); with A549/ATCC NSCLC it was 8.23% (active). Besides, the growth was -1.15% (active) with 786-0 renal; 21.5% with COLO 205 colon; 16.4% in the test with DU-145 prostate; 6% (active) with K-562 leukemia; -30.6% (active) in the test on MALME-3M melanoma; -22.6% (active) with MDA-MB-231 breast. The growth is 4.25% (active) in the test on RXF 393 renal; 8.43% (active) in the test with SF-268 CNS; -58.4% (active) in the test with SF-295 CNS; 4.14% (active) in the test with SF-539 CNS; -10.6% (active) with UACC-257 melanoma; -11.9% (active) in the test with M14 melanoma. For the same compound, in the test with HCT-15 colon, the growth was 0.07% (active).
In the case of `COc1ccc(C2Nc3nc(OC)n(C)c(=O)c3N=C3c4ccccc4C(=O)C32)cc1` (centres undefined), the growth was 100% in the test on NCI-H23 lung; 106% in the test with NCI-H322M lung; 91.1% in the test on HOP-62 NSCLC; 81.9% in the test with HOP-92 NSCLC; 94.8% in the test with NCI-H522 lung; 98.1% in the test with 786-0 renal. Moreover, the growth is 104% in the test with COLO 205 colon; 89.2% in the test with DU-145 prostate; 83.8% with K-562 leukemia; 117% with MALME-3M melanoma; 92.2% in the test with MDA-MB-231 breast; 81% with SF-268 CNS. For the same compound, the growth was 6.96% (active) in the test on SF-295 CNS; 89.8% in the test on SF-539 CNS; 127% with UACC-257 melanoma; 92.4% in the test with M14 melanoma; 88.3% in the test with HCT-15 colon.
With `CN1C(=O)N(C)C2Nn3c(s/c(=C\c4ccc(Cl)cc4Cl)c3=O)=NC21` (centres undefined), the growth in the test with NCI-H23 lung was 61.8%; in the test on NCI-H322M lung it was 78.7%; in the test on HOP-62 NSCLC, 73.2%; in the test with HOP-92 NSCLC, 89.5%; with NCI-H522 lung it was 55.3%; in the test with A549/ATCC NSCLC it was 51.4%. Also, the growth in the test on 786-0 renal is 68.5%; in the test with COLO 205 colon, 22%; in the test on DU-145 prostate it was 30.3%; with K-562 leukemia it was 19.5%; with MALME-3M melanoma, 72.5%; in the test on MDA-MB-231 breast, 55.9%. Besides, the growth in the test with RXF 393 renal is 39.7%; in the test with SF-268 CNS it was 61.1%; in the test on SF-295 CNS it was 32.4%; with SF-539 CNS it was 36%; in the test with UACC-257 melanoma it was 84.5%; in the test with M14 melanoma it was 21%. Moreover, in the test on HCT-15 colon, the growth is 43.8%.
For `O=C(Nc1ccc(Br)cc1F)c1cc(I)ccc1O`, the growth is 4.95% (active) in the test on NCI-H23 lung; 2.64% (active) with NCI-H322M lung; 0.452% (active) with HOP-62 NSCLC; -27.7% (active) with HOP-92 NSCLC; -30% (active) in the test on NCI-H522 lung; 4.34% (active) in the test on A549/ATCC NSCLC. Also, the growth with 786-0 renal was 2.92% (active); with COLO 205 colon it was 104%; with DU-145 prostate, 17.2%; in the test with K-562 leukemia, 10.3%; in the test with MALME-3M melanoma, -20.4% (active); in the test with MDA-MB-231 breast, 32.3%. Moreover, the growth is 1.53% (active) with RXF 393 renal; 12.7% in the test with SF-268 CNS; 0.923% (active) in the test on SF-295 CNS; 9.06% (active) in the test on SF-539 CNS; -12.9% (active) in the test with UACC-257 melanoma; 16.8% in the test with M14 melanoma. The growth with HCT-15 colon was 11.9%.
Turning to `O=C(Nc1ccc(F)cc1F)c1cc(Br)ccc1O`, the growth with NCI-H23 lung is -12.6% (active); in the test on NCI-H322M lung it was 0.898% (active); with HOP-62 NSCLC it was -8.56% (active); with HOP-92 NSCLC it was -25.6% (active); with NCI-H522 lung it was -12.2% (active); with A549/ATCC NSCLC, 5.78% (active). For the same compound, the growth in the test with 786-0 renal was 3.19% (active); in the test with COLO 205 colon, 7.66% (active); in the test with DU-145 prostate, 13.2%; with K-562 leukemia, 4.71% (active); in the test on MALME-3M melanoma, -30.1% (active); in the test with MDA-MB-231 breast it was -29.9% (active). The growth is -5.34% (active) in the test with RXF 393 renal; 7.16% (active) in the test with SF-268 CNS; -24.5% (active) with SF-295 CNS; 4.41% (active) in the test on SF-539 CNS; -15% (active) in the test with UACC-257 melanoma; 7.28% (active) with M14 melanoma. Further, the growth in the test with HCT-15 colon was 9.98% (active).
For `O=C(Nc1ccsc1C(=O)NC1CCCCC1)c1ccc(F)cc1`, the growth is 100% in the test on NCI-H23 lung; 116% in the test on NCI-H322M lung; 103% in the test with HOP-62 NSCLC; 71.1% with HOP-92 NSCLC; 108% in the test with NCI-H522 lung; 103% in the test on A549/ATCC NSCLC. For the same compound, the growth was 101% in the test on 786-0 renal; 104% in the test on COLO 205 colon; 119% in the test on DU-145 prostate; 88.5% in the test with K-562 leukemia; 99.9% in the test with MALME-3M melanoma; 87.2% in the test with MDA-MB-231 breast. Moreover, the growth with RXF 393 renal is 95.6%; in the test on SF-268 CNS it was 104%; with SF-295 CNS, 110%; with SF-539 CNS, 101%; in the test with UACC-257 melanoma, 114%; in the test on M14 melanoma, 101%. Moreover, the growth with HCT-15 colon was 95.6%.
`Cc1ccc2cccc(Oc3ccc(Nc4ncnc5onc(-c6ccccc6)c45)cc3)c2n1`: the growth was 87.9% in the test with NCI-H23 lung; 88.2% in the test on NCI-H322M lung; 90.4% with HOP-62 NSCLC; 26.3% in the test on HOP-92 NSCLC; 72.2% in the test on NCI-H522 lung; 80.6% in the test with A549/ATCC NSCLC. The growth was 101% with 786-0 renal; 59.1% in the test with COLO 205 colon; 94.4% with DU-145 prostate; 76.7% in the test on K-562 leukemia; 84.1% in the test with MALME-3M melanoma; 72.2% in the test with MDA-MB-231 breast. For the same compound, the growth with RXF 393 renal was 82.8%; in the test on SF-268 CNS, 91.4%; with SF-295 CNS, 88.1%; in the test with SF-539 CNS, 79.8%; with UACC-257 melanoma, 89%; with M14 melanoma it was 84%. In addition, the growth with HCT-15 colon is 43.4%.
In the case of `CCOC(=O)C1(C(=O)OCC)N=C(c2ccccc2)C=C1c1ccccc1`, the growth with NCI-H23 lung is 86.4%; with NCI-H322M lung, 103%; in the test with HOP-62 NSCLC, 105%; in the test on HOP-92 NSCLC, 66.5%; in the test on NCI-H522 lung it was 64.4%; in the test with A549/ATCC NSCLC, 86.7%. Moreover, the growth in the test with 786-0 renal was 96%; with COLO 205 colon, 99.9%; with DU-145 prostate, 106%; in the test with K-562 leukemia, 65.2%; in the test on MALME-3M melanoma, 86.4%; with MDA-MB-231 breast it was 96.3%. For the same compound, the growth in the test with RXF 393 renal was 74.9%; with SF-268 CNS, 92.6%; in the test on SF-295 CNS, 84.9%; in the test with SF-539 CNS, 94%; in the test on UACC-257 melanoma it was 92.1%; in the test on M14 melanoma, 90.5%. Moreover, the growth with HCT-15 colon was 96.5%.
Take `CCOc1ccc2c(c1)CN(Cc1ccc(Cl)cc1)CO2`: the growth in the test on NCI-H23 lung was 80.8%; with NCI-H322M lung it was 69.1%; with HOP-62 NSCLC, -7.93% (active); in the test with HOP-92 NSCLC, 43.4%; in the test on NCI-H522 lung, 72.9%; with A549/ATCC NSCLC, 18.7%. For the same compound, the growth in the test on 786-0 renal is 6.53% (active); with COLO 205 colon, 76.7%; with DU-145 prostate, 38.3%; in the test on K-562 leukemia, 57.2%; with MALME-3M melanoma, 30.1%; in the test with MDA-MB-231 breast, 35.2%. The growth is -3.87% (active) in the test with RXF 393 renal; 24.9% with SF-268 CNS; -7.02% (active) in the test on SF-295 CNS; 1.31% (active) in the test with SF-539 CNS; 70.9% in the test with UACC-257 melanoma; 55.6% in the test on M14 melanoma. The growth in the test on HCT-15 colon is 70%.
